Data taken from ChEMBL document CHEMBL3433997, “St. Jude Leishmania screening dataset” (2016).

How the values were obtained:
Format in all cases: functional
[1] = biological target: Solute carrier family 2, facilitated glucose transporter member 1 (Homo sapiens) (UniProt P11166); test: ST_JUDE_LEISH: Cytotoxicity at 2uM final concentration against transgenic Leishmania Mexicana promastigotes LmGLUT1 that are glucose transport deficient and complemented with the human glucose transporter GLUT1. Activity is measured by DNA content using SYBR green in vitro
[2] = biological target: Hexose transporter 1 (Plasmodium falciparum) (UniProt O97467); test: ST_JUDE_LEISH: Cytotoxicity at 2uM final concentration against transgenic Leishmania Mexicana promastigotes LmPfHT that are glucose transport deficient and complemented with the Plasmodium falciparum hexose transporter. Activity is measured by DNA content using SYBR green in vitro
[3] = biological target: Glucose transporter (Leishmania mexicana) (UniProt O61059); test: ST_JUDE_LEISH: Cytotoxicity at 2uM final concentration against transgenic Leishmania Mexicana promastigotes LmGT2 that are glucose transport deficient and complemented with the L. Mexicana glucose transporter 2. Activity is measured by DNA content using SYBR green in vitro

Sequence of Solute carrier family 2, facilitated glucose transporter member 1 (Homo sapiens) (P11166 whole entry): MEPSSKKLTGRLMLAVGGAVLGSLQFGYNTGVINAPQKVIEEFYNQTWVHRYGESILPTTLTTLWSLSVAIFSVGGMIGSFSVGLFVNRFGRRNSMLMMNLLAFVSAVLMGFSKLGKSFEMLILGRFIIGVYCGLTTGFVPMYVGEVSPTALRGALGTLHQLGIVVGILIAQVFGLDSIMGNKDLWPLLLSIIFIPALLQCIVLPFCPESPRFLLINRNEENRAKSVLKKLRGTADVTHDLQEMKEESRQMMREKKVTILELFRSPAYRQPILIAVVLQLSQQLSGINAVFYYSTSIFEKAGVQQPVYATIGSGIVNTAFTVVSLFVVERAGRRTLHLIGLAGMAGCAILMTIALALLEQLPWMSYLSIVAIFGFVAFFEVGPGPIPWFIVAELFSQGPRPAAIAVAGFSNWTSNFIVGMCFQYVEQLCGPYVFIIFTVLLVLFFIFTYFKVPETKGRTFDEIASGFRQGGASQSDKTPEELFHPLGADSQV

SMILES | inhibition [1] | inhibition [2] | inhibition [3]
C=CCNc1cc(-c2ccccn2)nc(-c2ccccn2)n1 | 31.9% | 9.08% | 6.05%
CO/C(=C\C=C\c1cc2cc(Cl)c(Cl)cc2[nH]1)C(=O)NCCCN1CCN(Cc2ccccc2)CC1 | 2.32% | 0.91% | 2.11%
NCCCNc1ccc(-c2ccc(NC(=O)Nc3cc(C(F)(F)F)ccc3F)cc2)cn1 | 2.29% | 2.81% | 1.11%
CCOc1cc(C)ccc1N1CCN(CCN2CCC(NC(=O)c3ccc(-c4ccc(C#N)cc4)cc3)CC2)CC1 | 1.65% | 1.91% | 2.27%
Cc1ccc(C(=O)N2CCc3cc4nccc(N5CCN6CCC[C@H]6C5)c4cc32)cc1 | 1.81% | 0.6% | 1.55%
CCCN(Cc1nnc(-c2ccco2)o1)C(=O)C1CCN(c2ncc(C(F)(F)F)cc2Cl)CC1 | 11.4% | 10.2% | 10.8%
COCCNCc1cccc(-c2ccc(CNC3CCN(Cc4ccccc4)CC3)cc2)c1 | 1.41% | 3.3% | 4.63%
COc1ccc2nccc([C@@H](O)CN3CCC(NCc4nc5ccccc5s4)CC3)c2c1 | 4.29% | 6.41% | -0.69%
COc1cc(NC(=O)c2ccc(-c3ccc(C(C)=O)cc3)s2)ccc1OCCN1CCCC1 | 0.3% | -0.14% | 1.4%
c1cc(CN2CCN(CCN3CCOCC3)CC2)cc(-c2ccc(-c3nc4ccccc4[nH]3)cc2)c1 | 10.9% | 6.81% | 9.58%
Cc1nc2nc(N)nc(N)c2c(C)c1Cc1cccc(C#N)c1 | 3.44% | 2.87% | 2.88%
COc1ccc2nccc(NC(=O)C3CCC(NCc4ccc5c(c4)NC(=O)CS5)CC3)c2c1 (stereo unspecified) | 4.42% | 2.96% | 0.5%
